# Values joined by “and” are separate entries in the source; they are usually repeats but may differ in a detail not shown here. Identical values can stand only once. The campaign covered roughly 370,000 compounds. About 2,800 (0.76%) were called active. Rule as the data show it: active = inhibition above about 21%; inactive = the rest. The full list was thinned out, with actives kept by preference. More than one record can exist for a structure, and the calls need not agree.
# Target: E3 ubiquitin-protein ligase UHRF1 (Homo sapiens) (UniProt Q96T88)
# Assay: UHRF1 methylated DNA binding inhibitors, primary screen, counter-screen for MBD2 inhibitor project, biochemical, TR-FRET, human UHRF1, single concentration (AID 687016);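 also: UHRF1 SRA domain binding a hemimethylated CpG hairpin DNA probe; 0% = median of test compound wells and 100% = reference inhibitor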
# Details: UHRF1 binding to methylated oligo, at 4.4 µM, stronger effect = higher value
# E3 ubiquitin-protein ligase UHRF1 (Homo sapiens), sequence (Q96T88 whole entry, looked up, the tested form may be a part): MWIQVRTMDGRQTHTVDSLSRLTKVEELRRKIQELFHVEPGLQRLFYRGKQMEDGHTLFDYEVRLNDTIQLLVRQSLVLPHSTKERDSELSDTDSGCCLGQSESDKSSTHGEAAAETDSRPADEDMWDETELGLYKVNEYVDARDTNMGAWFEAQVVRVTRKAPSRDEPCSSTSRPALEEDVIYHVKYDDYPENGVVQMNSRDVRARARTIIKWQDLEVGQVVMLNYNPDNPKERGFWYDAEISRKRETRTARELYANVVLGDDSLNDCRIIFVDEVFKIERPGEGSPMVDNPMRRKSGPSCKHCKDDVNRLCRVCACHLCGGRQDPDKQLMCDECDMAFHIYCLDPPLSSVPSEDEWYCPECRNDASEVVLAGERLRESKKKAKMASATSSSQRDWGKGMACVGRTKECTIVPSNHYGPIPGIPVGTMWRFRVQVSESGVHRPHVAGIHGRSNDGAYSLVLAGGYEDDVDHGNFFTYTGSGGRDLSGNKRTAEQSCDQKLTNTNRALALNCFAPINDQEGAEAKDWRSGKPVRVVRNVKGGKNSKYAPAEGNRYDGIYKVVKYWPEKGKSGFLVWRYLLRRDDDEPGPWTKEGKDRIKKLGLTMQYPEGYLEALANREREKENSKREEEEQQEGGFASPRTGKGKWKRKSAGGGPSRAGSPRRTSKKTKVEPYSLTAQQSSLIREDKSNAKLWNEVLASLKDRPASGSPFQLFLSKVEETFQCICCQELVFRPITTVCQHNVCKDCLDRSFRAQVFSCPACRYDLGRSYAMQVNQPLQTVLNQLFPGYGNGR
row,Compound,inhibition
1,Cc1cccc(C(=O)N2CCCC(Nc3ccc(C(C)C)cc3)C2)n1 (centres undefined),22.3% (active)
2,CCOc1ccc(C(C)=O)cc1COC(=O)CN1C(=O)NC2(CCCC2)C1=O,2.29% (inactive)
3,CCN(C(=O)[C@@H](C1CC1)[C@@H](O)c1ccc2ccccc2c1)c1ccccc1,-2.68% (inactive)
4,C=CCc1cccc2cc(C(=O)Nc3ccc(NC(C)=O)cc3)c(=O)oc12,28.9% (active)
5,Cc1ccc(C(=O)COC(=O)CCCC(=O)NC2CCCCC2)cc1[N+](=O)[O-],48.1% (active)
6,Nn1c(SCC(=O)Nc2ccc(S(N)(=O)=O)cc2)nnc1-c1n[nH]c2c1CCC2,0.51% (inactive)
7,CC(CCN1CCC(C(O)(c2ccccc2)c2ccccc2)CC1)Oc1ccc(C(F)(F)F)cc1 (centres undefined),1.26% (inactive)
8,O=C(Nc1cccc(F)c1)c1cc(-c2ccco2)nc2ccccc12,23% (active)
9,c1ccc(CNCc2ccc(CNCc3ccccc3)cc2)cc1,-2.85% (inactive)
10,Cc1cc([N+](=O)[O-])nn1Cc1ccc(F)cc1,20.9% (active)
11,COc1cc(C(=S)N2CCOCC2)cc(OC)c1OC(=O)c1ccc([N+](=O)[O-])cc1[N+](=O)[O-],3.69% (inactive)
12,COC(=O)c1c(-c2ccc(C)cc2)csc1N,28.4% (active)
13,COc1ccc(-c2nc3ccc(Br)cn3c2Cc2ccc(C)cc2)cc1OC,4.35% (inactive)
14,CC(C)(C)c1ccc(CSc2nnc(-c3cccs3)o2)cc1,-2.34% (inactive)
15,CCN(CC)C(=O)C(=O)c1cn(CC(=O)NCc2ccc3c(c2)OCO3)c2ccccc12,1.9% (inactive)
16,Oc1c(CN2CCOCC2)ccc(CN2CCOCC2)c1O,25.4% (active)
17,CCc1cccc(OC2OC(CO)C(O)C(O)C2NC(C)=O)c1 (centres undefined),1.52% (inactive)
18,CC(C)N1CCCCC(NC(=O)c2ccc3ccccc3c2)C1=O (centres undefined),-2.66% (inactive)
19,Cc1c(NC(=O)c2cccnc2)c(=O)n(-c2ccccc2)n1C,23.3% (active)
20,Cn1nccc1/C=N\NC(=O)c1ccc(Cl)cc1,4.97% (inactive)
21,C=CC1=C(C(=O)O)N2C(=O)[C@@H](NC(=O)/C(=N\OCC(=O)O)c3csc(N)n3)[C@H]2SC1,77.4% (active)
22,COc1ccc(-n2c(SCC(=O)Nc3ccc4c(c3)OCCO4)nnc2-c2ccc(Cl)cc2)cc1,2.21% (inactive)
23,CC1CN(CCCOc2ccccc2-c2ccccc2)CC(C)O1 (centres undefined),1.48% (inactive)
24,COc1ccc(-c2nnc(SCC(=O)c3ccc4c(c3)OCCO4)o2)cc1,-0.81% (inactive)
25,O=C(NCc1ccco1)C1CCCN(S(=O)(=O)c2ccc(Cl)s2)C1 (centres undefined),-1.18% (inactive)
26,O=C1CC[C@@H](COc2ccc3[nH]cc(-c4ccccc4)c3c2-c2ccccc2)N1,-0.59% (inactive)
27,Cc1cc(/C=N/n2cnnc2)c(C)n1-c1cccc(C(=O)O)c1,60% (active)

row,Compound,inhibition
1,C=CCn1c(SCC(N)=O)nnc1-c1ccccc1OC,-0.8% (inactive)
2,COc1ccc(-c2[nH][nH]c(=O)c2NC(=O)c2ccc([N+](=O)[O-])cc2)cc1,-5.21% (inactive)
3,CCN(CC(=O)Nc1ccc(NC(C)=O)cc1)C(=O)C1CC(=O)N(c2ccc3c(c2)OCCO3)C1 (centres undefined),1.89% (inactive)
4,CC(=O)c1cccc(-c2ccc(CN3C(CC(C)C)C(=O)N(Cc4cn(CC5CCCCC5)nn4)CCS3(=O)=O)cc2)c1 (centres undefined),21% (active)
5,O=C(c1ccc(C(F)(F)F)cc1)C1CCCN(C(=O)c2csnn2)C1 (centres undefined),0.31% (inactive)
6,c1csc(-c2nnc(SCc3nc4ccccc4[nH]3)o2)c1,-2.92% (inactive)
7,C=CCOC/C=C/C#CCN(CC=C)Cc1ccc(OC)cc1OC,-1.02% (inactive)
8,CNS(=O)(=O)c1cccc(C(=O)OCC(=O)N2c3ccccc3NC(=O)C2(C)C)c1,5.39% (inactive)
9,CO/N=C(\C(=O)N[C@@H]1C(=O)N2C(C(=O)O)=C(COC(C)=O)CS[C@H]12)c1csc(N)n1 (stereo in doubt),9.54% (inactive) and 0.92% (inactive) and 27.5% (active)
10,O=C(NCCc1c[nH]c2ccccc12)OCc1cn(-c2c(F)cccc2F)nn1,-1.24% (inactive)
11,COCCCN1C(=O)C(CC(=O)NCc2cccs2)CC(C(=O)N2CCOCC2)=C1C (centres undefined),0.04% (inactive)
12,Cc1cccc(NC(=O)CSc2nnc(CCCCCNC(=O)OC(C)(C)C)o2)c1C,34.9% (active)
13,CC(C)(C)N(Cc1ccccc1)C(=O)c1ccncc1,1.02% (inactive)
14,CCN(CC)C(=O)CC[C@H]1CC[C@]2(CCCN(Cc3ccc(Cl)cc3)C2)O1,-2.85% (inactive)
15,Cc1ccc(NC(=O)Nc2cc(C)nn2-c2ccccc2)cc1,-0.03% (inactive)
16,CCOC(=O)/C(=N\Nc1cc(Cl)ccc1Cl)N1CCN(C)CC1,-0.04% (inactive)
17,Cc1ccccc1CN1CCCCC(NC(=O)c2cccc(C#N)c2)C1=O (centres undefined),-0.18% (inactive)
18,C=CCN1[C@H](CC(C)C)COc2cccc(N3CCCC3)c2S1(=O)=O,-0.17% (inactive)
19,Cc1sc2ncn(CC(=O)NCCN(C)C)c(=O)c2c1S(=O)(=O)N1CCC(C)CC1,-1.58% (inactive)
20,CCC(C)C(CO)NC(=O)/C=C/[C@H]1O[C@@H](n2cnc3c(NC(=O)c4ccccc4)ncnc32)[C@H](O)[C@@H]1O (some centres undefined),19.7% (inactive)
21,CCOC(=O)c1ccn(-c2nc(-c3ccco3)cc(C(F)(F)F)n2)n1,1.45% (inactive)
22,Cc1c(CN2CCC(C)CC2)c(=O)n(-c2ccccc2)n1C,2.11% (inactive)
23,Cc1cc(C)c(C#N)c(SCC(=O)NN2CC(=O)N(c3ccccc3F)CC2=O)n1,1.74% (inactive)
24,COc1ccc(COC[C@H](CC(C)C)N2CCN(C(=O)c3cccc(C(F)(F)F)c3)CCC2=O)cc1,21.1% (active)
25,Cc1cc2c(c(=O)n1C)C(C(C)C)C(C#N)=C(N)O2 (centres undefined),0.11% (inactive)
26,Cc1ccc(CN2CCCCC(NC(=O)C3CCCCC3)C2=O)cc1 (centres undefined),-1.14% (inactive)
27,CC1CCN(c2ccc(C(=O)O)cc2NS(=O)(=O)c2ccc(Br)s2)CC1,-1.98% (inactive)

# — PubChem BioAssay AID687016 (The Scripps Research Institute Molecular Screening Center, 2013)
